Calls of active or inactive are those of the source.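 The calls were made as follows: active = response below a set limit, under 55% cells CD8-positive and vesicle-bound, and CD8 cells' 90th-percentile brightness under 279; inactive = the rest.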
experiment: modulators of CIT2-GFP expression in yeast, confirmation, S. cerevisiae, GFP fusion, cherry picks, mother/daughter gates (AID 2274); settings: S. cerevisiae CIT2-GFP strain, flow cytometry, 3 h; measured here: daughter cell gate; at 10 µM; stronger effect = higher value

| SMILES | GFP response, % of DMSO [%] |
| --- | --- |
| O=C1NC(=O)N(Cc2ccco2)C(=O)/C1=C/c1ccc(-c2cccc([N+](=O)[O-])c2)o1 | 95.6 |
| CC1(C)OC(c2ccccc2)=C/C(=C/C=C2C(=O)NC(=S)NC2=O)O1 | 121 |
| O=C1NC(=O)N(CCc2ccc(F)cc2)C(=O)/C1=C/c1cccs1 | 85.7 |
| C[C@]12CCC(=O)C(O)=C1CC[C@@H]1[C@@H]2CC[C@]2(C)C(=O)CC[C@@H]12 | 103 |
| CN1CCN(c2ccc([N+](=O)[O-])c(Sc3ccccn3)c2)CC1 | 103 |
| O=C1/C(=C\c2ccc(Cl)c(Cl)c2)N2CCC1CC2 | 101 |
| CCC(C)N1C(=O)/C(=C\c2cnc(N(C)C)nc2)C(=O)NC1=S (stereo not given) | 114 |
| Nc1ccc2ccc3cccc[n+]3c2c1 | 204 |

same assay, conditions: S. cerevisiae CIT2-GFP strain, flow cytometry, 3 h; measured here: mother cell gate; at 10 µM; stronger effect = higher value

| SMILES | GFP response, % of DMSO [%] |
| --- | --- |
| O=C1NC(=S)N(c2ccccc2)C(=O)/C1=C/c1ccco1 | 65.5 |
| O=C1NC(=O)N(Cc2ccco2)C(=O)/C1=C/c1ccc(-c2cccc([N+](=O)[O-])c2)o1 | 85.8 |
| CC1(C)OC(c2ccccc2)=C/C(=C/C=C2C(=O)NC(=S)NC2=O)O1 | 117 |
| O=C1NC(=O)N(CCc2ccc(F)cc2)C(=O)/C1=C/c1cccs1 | 72.8 |
| C[C@]12CCC(=O)C(O)=C1CC[C@@H]1[C@@H]2CC[C@]2(C)C(=O)CC[C@@H]12 | 105 |
| CN1CCN(c2ccc([N+](=O)[O-])c(Sc3ccccn3)c2)CC1 | 102 |
| O=C1/C(=C\c2ccc(Cl)c(Cl)c2)N2CCC1CC2 | 96.8 |
| CCC(C)N1C(=O)/C(=C\c2cnc(N(C)C)nc2)C(=O)NC1=S (stereo not given) | 90.2 |
| Nc1ccc2ccc3cccc[n+]3c2c1 | 196 |

experiment: inhibitors of CD8+ T cell-vesicle binding, pilot screen, LFA-1/ICAM-1 modulator project, MLPCN validation set, flow cytometry (AID 2523); settings: 2C mouse CD8+ T cells, at 7 µM, stronger effect = lower value; double positive events: measured here: CD8+/vesicle+ event percentage;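 as to vesicle binding response: mean PE anti-B7-1 fluorescence of CD8+ cells relative to row control; 100% = QL9-loaded vesicles with DMSO vehicle in the same plate row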

| SMILES | double positive events [%] | vesicle binding response |
| --- | --- | --- |
| CC(CCc1ccccc1)NC(C)C(O)c1ccc(O)cc1 (stereo not given) | 49 | 166% (inactive) |
| NCCc1ccc(O)cc1 | 60 | 185% (inactive) |
| CC/C(=C\C=C\[C@@H]1C=C[C@@H]2CCC[C@H]2[C@@H]1C(=O)c1ccc[nH]1)[C@@H]1O[C@@H]([C@@H](C)C(=O)O)CC[C@@H]1C | 60.2 | 275% (inactive) |
| Cc1c2ccncc2c(C)c2c1[nH]c1ccccc12 | 61 | 710% (inactive) |
| CCC(COC(=O)c1cc(OC)c(OC)c(OC)c1)(c1ccccc1)N(C)C (stereo not given) | 73.3 | 306% (inactive) |
| Clc1ccc(COC(Cn2ccnc2)c2ccc(Cl)cc2Cl)c(Cl)c1 (stereo not given) | 71.9 | 306% (inactive) |
| COc1cc(/C=C2\C(=O)NC(=O)N(c3ccccc3)C2=O)c([N+](=O)[O-])cc1OC | 61.7 | 106% (inactive) |
| Nc1ccc([As](=O)(O)O)cc1 | 53.2 | 190% (inactive) |
| O=C1CSC2N1CCNC21CCCCC1 (stereo not given) | 64.1 | 191% (inactive) |
| CC(=O)Nc1cc([As](=O)(O)O)ccc1O | 62.8 | 170% (inactive) |
| C[C@]12CCC(=O)C(O)=C1CC[C@@H]1[C@@H]2CC[C@]2(C)C(=O)CC[C@@H]12 | 68.3 | 118% (inactive) |
| C[C@]12CCC(=O)C=C1CC[C@@H]1[C@@H]2C(=O)C[C@]2(C)C(=O)CC[C@@H]12 | 61 | 259% (inactive) |
| CN1[C@@H]2CC[C@H]1CC(OC(=O)C1C=Nc3ccccc31)C2 (stereo not given in full) | 52.3 | 136% (inactive) |
| CCCC(=O)OCC[N+](C)(C)C | 63.6 | 145% (inactive) |
| CC12CCC3C(CC=C4CC5(CCC43C)OCCO5)C1CCC2=O (stereo not given) | 65.4 | 179% (inactive) |
| Cc1nc2ccccc2c(=O)n1-c1ccc(C(=O)O)cc1 | 63.4 | 165% (inactive) |
| c1ccc2c(c1)OCC(C1=NCCN1)O2 (stereo not given) | 56.2 | 163% (inactive) |
| C[C@]12CC[C@@H]3c4ccc(O)c(O)c4CC[C@H]3[C@@H]1CC[C@@H]2O | 51 | 107% (inactive) |
| NCC(O)c1ccc(O)cc1 (stereo not given) | 66.5 | 150% (inactive) |
| COc1ccc2c3c([nH]c2c1)C(C)=NCC3 | 57.1 | 218% (inactive) |
| CCCC(C)(COC(N)=O)COC(=O)NC(C)C (stereo not given) | 64.3 | 111% (inactive) |
| c1cnc2c(c1)ccc1ncccc12 | 64.8 | 165% (inactive) |
| CC12CN3CC(c4ccccc4)(CN(C1)C31CCCCC1)C2=O | 60.1 | 232% (inactive) |
| C[C@H]1CCCC(=O)CCCCCc2cc(O)cc(O)c2C(=O)O1 | 60.2 | 160% (inactive) |

From PubChem BioAssay
